# The panel holds about 83,000 compounds, 20% with a hit somewhere; the sample as a whole holds those more often.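 Interpretation: 100, growth as untreated; towards 0, rising growth inhibition; 0, no net growth; 0 to -100, cell death. Compounds scoring below 10 were considered active.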 A number with no mark means an inactive call. The source made the active and inactive calls.
# Test system: MDA-MB-468 breast
# Assay: NCI-60 one-dose screen, 48 h (100 = growth as untreated, 0 = no growth, -100 = all killed)
# Details: 10 µM unless noted
row,Structure (SMILES),growth
1,CCCCCCNc1nc(N2CCOCC2)c2[nH]c(NCCCCCC)nc2n1,-76.7% (active)
2,COc1cc(C(=O)Nc2cc(OC)c3ccn(C)c3c2)cc2c1C[C@]1(C)CC[C@@H](O)C(C)(C)[C@H]1O2,8.94% (active)
3,c1cn2c(ccc3nc(-c4cn[nH]c4)c4c(c32)CCCC4)n1,42%
4,O=C(Nc1ccc(Br)cc1)Nc1nc2ccc([N+](=O)[O-])cc2s1,-29% (active)
5,CCN(CC)CCCC(Cc1ccccc1)Nc1c2ccc(Cl)cc2nc2ccc(OC)cc12 (stereo unspecified),-72.3% (active)
6,Oc1[nH]c2ccc(Cl)cc2c1/C=c1/ccc2c(c1)N=C(c1cccs1)N=2,55.2%

# Reference: PubChem BioAssay (NCI)
